# Source: the supplement of paper PMC12282887
# ± gives the standard deviation of the averaged measurements.
# Legend:
# Experiment in all cases: promoter activity interaction Z-score (Lux/OD deviation from empty-vector control); higher = stronger promoter induction by the compound
# [1] = system: E. coli BW25113 acrABp lux reporter
# In short: (§1)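 Wild-type E. coli BW25113 and three single-gene deletion strains, each carrying a low-copy luxCDABE promoter reporter, were grown at 37°C in 40 µl LB Lennox per well of a 384-well plate. Every compound was applied at four 1:2 dilutions in biological duplicates, and OD600 and luminescence were read every 30 min for 12 h. Integration covered 0–8 h for wild type and 1–9 h for deletion strains, and wells under 10% of the median growth value were removed. Scores are Z-transformed residuals of growth-normalised luminescence fitted against a control.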
# [2] = system: E. coli BW25113 micFp lux reporter
# In short: as §1
# [3] = system: E. coli BW25113 ompFp lux reporter
# In short: as §1
# [4] = system: E. coli BW25113 robp lux reporter
# In short: as §1
# [5] = system: E. coli BW25113 soxSp lux reporter
# In short: as §1
# [6] = system: E. coli BW25113 tolCp lux reporter
# In short: as §1
# [7] = 3.2 µg/ml, genetic background: wild type
# [8] = 3.2 µg/ml, genetic background: ΔmarA
# [9] = 3.2 µg/ml, genetic background: Δrob
# [10] = 3.2 µg/ml, genetic background: ΔsoxS
# [11] = 6.3 µg/ml, genetic background: wild type
# [12] = 6.3 µg/ml, genetic background: ΔmarA
# [13] = 6.3 µg/ml, genetic background: Δrob
# [14] = 6.3 µg/ml, genetic background: ΔsoxS
# [15] = 12.7 µg/ml, genetic background: wild type
# [16] = 12.7 µg/ml, genetic background: ΔmarA
# [17] = 12.7 µg/ml, genetic background: Δrob
# [18] = 12.7 µg/ml, genetic background: ΔsoxS
# [19] = 25.3 µg/ml, genetic background: wild type
# [20] = 25.3 µg/ml, genetic background: ΔmarA
# [21] = 25.3 µg/ml, genetic background: Δrob
# [22] = 25.3 µg/ml, genetic background: ΔsoxS
smiles,measurement,setting,value
Cc1cc(NS(=O)(=O)c2ccc(N)cc2)no1 [Sulfamethoxazole],promoter activity interaction Z-score,[1]; [7],-0.0765 ± 0.27
same,promoter activity interaction Z-score,[1]; [8],0.689 ± 0.77
same,promoter activity interaction Z-score,[1]; [9],-0.221 ± 0.15
same,promoter activity interaction Z-score,[1]; [10],-0.171 ± 0.12
same,promoter activity interaction Z-score,[1]; [11],-0.0766 ± 0.0099
same,promoter activity interaction Z-score,[1]; [12],0.146 ± 0.35
same,promoter activity interaction Z-score,[1]; [13],-0.0332 ± 0.079
same,promoter activity interaction Z-score,[1]; [14],-0.186 ± 0.085
same,promoter activity interaction Z-score,[1]; [15],0.0229 ± 0.067
same,promoter activity interaction Z-score,[1]; [16],0.358 ± 0.25
same,promoter activity interaction Z-score,[1]; [17],0.21 ± 0.21
same,promoter activity interaction Z-score,[1]; [18],0.0418 ± 0.11
same,promoter activity interaction Z-score,[1]; [19],0.696 ± 0.24
same,promoter activity interaction Z-score,[1]; [20],2.36 ± 1.9
same,promoter activity interaction Z-score,[1]; [21],1.91 ± 0.82
same,promoter activity interaction Z-score,[1]; [22],1.07 ± 0.6
same,promoter activity interaction Z-score,[2]; [7],0.243 ± 0.46
same,promoter activity interaction Z-score,[2]; [8],-0.0615 ± 0.078
same,promoter activity interaction Z-score,[2]; [9],0.056 ± 0.14
same,promoter activity interaction Z-score,[2]; [10],-0.0348 ± 0.3
same,promoter activity interaction Z-score,[2]; [11],0.103 ± 0.45
same,promoter activity interaction Z-score,[2]; [12],-0.116 ± 0.015
same,promoter activity interaction Z-score,[2]; [13],0.146 ± 0.091
same,promoter activity interaction Z-score,[2]; [14],0.0657 ± 0.36
same,promoter activity interaction Z-score,[2]; [15],0.21 ± 0.55
same,promoter activity interaction Z-score,[2]; [16],0.0105 ± 0.057
same,promoter activity interaction Z-score,[2]; [17],0.372 ± 0.13
same,promoter activity interaction Z-score,[2]; [18],0.279 ± 0.24
same,promoter activity interaction Z-score,[2]; [19],0.861 ± 0.2
same,promoter activity interaction Z-score,[2]; [20],-0.421 ± 0.013
same,promoter activity interaction Z-score,[2]; [21],0.736 ± 0.28
same,promoter activity interaction Z-score,[2]; [22],0.648 ± 0.11
same,promoter activity interaction Z-score,[3]; [7],1.17 ± 0.96
same,promoter activity interaction Z-score,[3]; [8],0.735 ± 0.72
same,promoter activity interaction Z-score,[3]; [9],0.192 ± 0.73
same,promoter activity interaction Z-score,[3]; [10],0.202 ± 0.47
same,promoter activity interaction Z-score,[3]; [11],0.748 ± 0.53
same,promoter activity interaction Z-score,[3]; [12],0.504 ± 0.34
same,promoter activity interaction Z-score,[3]; [13],0.735 ± 0.12
same,promoter activity interaction Z-score,[3]; [14],0.441 ± 0.62
same,promoter activity interaction Z-score,[3]; [15],1.51 ± 1.2
same,promoter activity interaction Z-score,[3]; [16],1.32 ± 0.24
same,promoter activity interaction Z-score,[3]; [17],1.71 ± 0.49
same,promoter activity interaction Z-score,[3]; [18],1.17 ± 0.39
same,promoter activity interaction Z-score,[3]; [19],2.06 ± 0.7
same,promoter activity interaction Z-score,[3]; [20],2.26 ± 0.076
same,promoter activity interaction Z-score,[3]; [21],3.31 ± 1.6
same,promoter activity interaction Z-score,[3]; [22],1.97 ± 1.8
same,promoter activity interaction Z-score,[4]; [7],0.934 ± 0.15
same,promoter activity interaction Z-score,[4]; [8],0.341 ± 0.082
same,promoter activity interaction Z-score,[4]; [9],0.297 ± 1.1
same,promoter activity interaction Z-score,[4]; [10],-0.129 ± 0.16
same,promoter activity interaction Z-score,[4]; [11],0.764 ± 0.4
same,promoter activity interaction Z-score,[4]; [12],0.234 ± 0.17
same,promoter activity interaction Z-score,[4]; [13],0.557 ± 0.64
same,promoter activity interaction Z-score,[4]; [14],0.243 ± 0.13
same,promoter activity interaction Z-score,[4]; [15],1.5 ± 0.42
same,promoter activity interaction Z-score,[4]; [16],1.47 ± 0.23
same,promoter activity interaction Z-score,[4]; [17],0.701 ± 0.021
same,promoter activity interaction Z-score,[4]; [18],0.407 ± 1.1
same,promoter activity interaction Z-score,[4]; [19],3.24 ± 0.095
same,promoter activity interaction Z-score,[4]; [20],0.76 ± 0.27
same,promoter activity interaction Z-score,[4]; [21],3.24 ± 0.084
same,promoter activity interaction Z-score,[4]; [22],3.15 ± 1.5
same,promoter activity interaction Z-score,[5]; [7],-0.125 ± 0.029
same,promoter activity interaction Z-score,[5]; [8],-0.2505 ± 0.00087
same,promoter activity interaction Z-score,[5]; [9],-0.453 ± 0.05
same,promoter activity interaction Z-score,[5]; [10],-0.491 ± 0.32
same,promoter activity interaction Z-score,[5]; [11],-0.197 ± 0.018
same,promoter activity interaction Z-score,[5]; [12],-0.00904 ± 0.067
same,promoter activity interaction Z-score,[5]; [13],-0.169 ± 0.057
same,promoter activity interaction Z-score,[5]; [14],-0.482 ± 0.4
same,promoter activity interaction Z-score,[5]; [15],-0.385 ± 0.017
same,promoter activity interaction Z-score,[5]; [16],-0.102 ± 0.16
same,promoter activity interaction Z-score,[5]; [17],-0.194 ± 0.12
same,promoter activity interaction Z-score,[5]; [18],-0.0885 ± 0.49
same,promoter activity interaction Z-score,[5]; [19],-0.318 ± 0.11
same,promoter activity interaction Z-score,[5]; [20],-0.113 ± 0.15
same,promoter activity interaction Z-score,[5]; [21],-0.388 ± 0.03
same,promoter activity interaction Z-score,[5]; [22],-0.495 ± 0.81
same,promoter activity interaction Z-score,[6]; [7],1.21 ± 0.56
same,promoter activity interaction Z-score,[6]; [8],-0.16 ± 0.5
same,promoter activity interaction Z-score,[6]; [9],-0.33 ± 1
same,promoter activity interaction Z-score,[6]; [10],-0.705 ± 0.53
same,promoter activity interaction Z-score,[6]; [11],-0.676 ± 0.91
same,promoter activity interaction Z-score,[6]; [12],1.17 ± 0.5
same,promoter activity interaction Z-score,[6]; [13],0.87 ± 0.48
same,promoter activity interaction Z-score,[6]; [14],-0.0792 ± 0.033
same,promoter activity interaction Z-score,[6]; [15],-0.0116 ± 0.8
same,promoter activity interaction Z-score,[6]; [16],0.0751 ± 0.68
same,promoter activity interaction Z-score,[6]; [17],0.998 ± 0.39
same,promoter activity interaction Z-score,[6]; [18],0.466 ± 1
same,promoter activity interaction Z-score,[6]; [19],1.95 ± 0.023
same,promoter activity interaction Z-score,[6]; [20],0.663 ± 1.2
same,promoter activity interaction Z-score,[6]; [21],0.663 ± 0.22
same,promoter activity interaction Z-score,[6]; [22],1.64 ± 0.21
